From PubChem BioAssay (Tox21)
Records with an inconclusive call do not appear. Activity calls are given as the source filed them. Unless noted, the call rests on the fitted dose curve; in most records, active means well fitted curve in the direction sought with a large enough effect in the repeat runs; inconclusive means weak or mixed curves; inactive means no such curve, though single readings can be large; an effect the other way counts as inactive or inconclusive.

Columns and labels:
[1] = molecular target: Peroxisome proliferator-activated receptor delta (Homo sapiens) (UniProt Q03181); test: qHTS assay to identify small molecule agonists of the peroxisome proliferator-activated receptor delta (PPARd) signaling pathway (AID 743212; calls by dose curve)
Peroxisome proliferator-activated receptor delta (Homo sapiens), sequence (Q03181 whole entry, looked up): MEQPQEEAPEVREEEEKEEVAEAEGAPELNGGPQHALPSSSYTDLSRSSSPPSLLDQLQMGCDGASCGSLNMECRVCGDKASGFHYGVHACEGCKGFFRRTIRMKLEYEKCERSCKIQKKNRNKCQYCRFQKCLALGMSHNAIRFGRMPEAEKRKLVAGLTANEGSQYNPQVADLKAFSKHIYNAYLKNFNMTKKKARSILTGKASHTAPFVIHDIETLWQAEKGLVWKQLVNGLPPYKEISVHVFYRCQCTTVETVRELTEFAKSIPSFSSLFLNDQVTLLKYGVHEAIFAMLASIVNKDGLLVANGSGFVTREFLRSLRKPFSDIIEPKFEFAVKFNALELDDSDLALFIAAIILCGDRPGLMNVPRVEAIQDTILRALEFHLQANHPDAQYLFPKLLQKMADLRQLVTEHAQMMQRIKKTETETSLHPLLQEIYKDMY
In short: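 Tox21 library screened in GeneBLAzer PPARd UAS-bla HEK293H cells. After compound treatment at 37 C, a FRET-based beta-lactamase substrate was applied for 2 h and fluorescence recorded.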

[2] = qHTS assay to identify small molecule antagonists of the peroxisome proliferator-activated receptor delta (PPARd) signaling pathway - cell viability counter screen (AID 743213); further: nearly all actives have a fitted effect of over 50% in size
In short: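 HEK293H PPARd UAS-bla cells, 5 h pre-incubation, compound + L165041 300 nM final, 17 h 37 C; B/G FRET substrate 2 h RT; then CellTiter-Glo 30 min RT, luminescence.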

[3] = molecular target: Peroxisome proliferator-activated receptor delta (Homo sapiens) (UniProt Q03181); test: qHTS assay to identify small molecule antagonists of the peroxisome proliferator-activated receptor delta (PPARd) signaling pathway (AID 743215; active means well fitted inhibition curve with a large enough effect in the signal ratio in the repeat runs, not every such curve was filed as active; the % refers to the signal ratio;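 further: cells stimulated with agonist L165041 at 300 nM final during compound exposure; series mostly up to about 62 µM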)
In short: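 Plated HEK293H PPARd-bla cells rested 5 h at 37 C and 5% CO2. Compound, then agonist L165041 at 300 nM final, was added; 17 h at 37 C followed. Substrate loading, 2 h room temperature, fluorescence measured.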

[4] = molecular target: Bile acid receptor (Homo sapiens) (UniProt Q96RI1); test: qHTS assay to identify small molecule antagonists of the farnesoid-X-receptor (FXR) signaling pathway (AID 743217; active means well fitted inhibition curve with a large enough effect in the signal ratio in the repeat runs, not every such curve was filed as active; the % refers to the signal ratio)
Bile acid receptor (Homo sapiens), sequence (Q96RI1 whole entry, looked up): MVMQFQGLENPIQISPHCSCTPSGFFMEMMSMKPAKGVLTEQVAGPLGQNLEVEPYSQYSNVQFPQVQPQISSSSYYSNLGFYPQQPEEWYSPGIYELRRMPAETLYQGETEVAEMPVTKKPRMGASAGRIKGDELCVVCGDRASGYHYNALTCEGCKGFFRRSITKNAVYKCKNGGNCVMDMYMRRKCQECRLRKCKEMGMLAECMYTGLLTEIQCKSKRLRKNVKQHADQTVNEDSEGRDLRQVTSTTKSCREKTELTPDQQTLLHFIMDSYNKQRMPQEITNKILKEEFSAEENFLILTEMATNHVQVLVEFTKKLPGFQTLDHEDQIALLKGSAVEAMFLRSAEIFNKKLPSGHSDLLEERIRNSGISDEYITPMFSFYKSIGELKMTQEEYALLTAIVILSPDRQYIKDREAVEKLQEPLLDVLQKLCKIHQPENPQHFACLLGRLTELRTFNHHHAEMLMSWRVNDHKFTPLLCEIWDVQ
In short: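 Screen of the Tox21 10K library in quantitative HTS format using FXR-UAS-bla HEK 293T reporter cells. Agonist chenodeoxycholic acid, 50 uM final, added with compounds; 16 h incubation at 37 °C; beta-lactamase FRET fluorescence measured.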

[5] = qHTS assay to identify small molecule agonists of the farnesoid-X-receptor (FXR) signaling pathway - cell viability counter screen (AID 743218); further: nearly all actives have a fitted effect of over 45% in size
In short: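 Viability of FXR-bla HEK 293T cells is measured by ATP-based CellTiter-Glo luminescence following 16 h compound treatment at 37 C and a prior 2 h room-temperature beta-lactamase substrate step.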

[6] = molecular target: Bile acid receptor (Homo sapiens) (UniProt Q96RI1); test: qHTS assay to identify small molecule agonists of the farnesoid-X-receptor (FXR) signaling pathway (AID 743220; active means well fitted activation curve with a large enough effect in the signal ratio in the repeat runs, not every such curve was filed as active; the % refers to the signal ratio)
In short: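 FXR-UAS-bla HEK 293T cells carrying a UAS-driven beta-lactamase reporter were plated for 5 h at 37C/5% CO2, then exposed to DMSO-dissolved Tox21 10K compounds for 16 h at 37C. A LiveBLAzer B/G FRET substrate was loaded for 2 h at room temperature before fluorescence reading.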

[7] = qHTS assay to identify small molecule antagonists of the farnesoid-X-receptor (FXR) signaling pathway - cell viability counter screen (AID 743221; active means well fitted cell-killing curve with a large enough effect in the repeat runs, not every such curve was filed as active; further: nearly all actives have a fitted effect of over 50% in size)
In short: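 Here viability was scored by luminescence after CellTiter-Glo addition to wells already read for beta-lactamase. Prior treatment: compound plus CDCA (50 uM final), 16 h, 37 C, HEK 293T FXR-bla cells.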

[8] = molecular target: Vitamin D3 receptor (Homo sapiens) (UniProt P11473); test: qHTS assay to identify small molecule agonists of the vitamin D receptor (VDR) signaling pathway (AID 743222; calls by dose curve)
Vitamin D3 receptor (Homo sapiens), sequence (P11473 whole entry, looked up): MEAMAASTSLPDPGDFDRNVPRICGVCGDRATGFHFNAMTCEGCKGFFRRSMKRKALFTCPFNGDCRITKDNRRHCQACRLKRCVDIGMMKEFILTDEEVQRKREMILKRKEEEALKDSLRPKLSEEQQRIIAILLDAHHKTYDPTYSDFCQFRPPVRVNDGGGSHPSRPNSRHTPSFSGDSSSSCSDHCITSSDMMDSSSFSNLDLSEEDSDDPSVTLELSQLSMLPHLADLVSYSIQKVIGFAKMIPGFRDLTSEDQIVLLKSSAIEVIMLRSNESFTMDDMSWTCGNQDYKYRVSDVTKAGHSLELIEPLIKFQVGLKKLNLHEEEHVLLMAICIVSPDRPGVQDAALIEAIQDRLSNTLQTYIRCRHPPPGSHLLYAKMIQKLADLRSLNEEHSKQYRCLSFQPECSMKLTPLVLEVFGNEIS
In short: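 Fluorescence from cleaved LiveBLAzer B/G FRET substrate served as readout. VDR-bla cells had been treated 16 h at 37C with test compounds in DMSO, following a 4 h settling period, and substrate was loaded for 2 h at RT.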

[9] = qHTS assay to identify small molecule agonists of the vitamin D receptor (VDR) signaling pathway - cell viability counter screen (AID 743224); further: series mostly up to about 63 µM; nearly all actives have a fitted effect of over 50% in size
In short: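 Compounds were pin-transferred onto VDR-bla cells plated 4 h earlier; following 16 h incubation at 37C, cell viability was quantified by CellTiter-Glo luminescence after 30 min at room temperature.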

[10] = molecular target: Vitamin D3 receptor (Homo sapiens) (UniProt P11473); test: qHTS assay to identify small molecule antagonists of the vitamin D receptor (VDR) signaling pathway (AID 743223; active means well fitted inhibition curve with a large enough effect in the signal ratio in the repeat runs, not every such curve was filed as active; the % refers to the signal ratio)
In short: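 Inhibition of agonist-driven VDR signalling is scored in VDR-bla cells: 3 nM final 1alpha,25-dihydroxyvitamin D3 plus compound, 16 h at 37C, then beta-lactamase detection by FRET substrate fluorescence after 2 h.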
On the % scale 0 is the no-effect control and ±100 the full control effect.

CCN(CC)CC(=O)Oc1ccc(NC(C)=O)cc1
inactive: outcome [1] | outcome [2] | outcome [3] | outcome [4] | outcome [5] | outcome [6] | outcome [7] | outcome [8] | outcome [9]

COC(=O)c1ccc(C(=O)O)cc1
inactive: outcome [1] | outcome [2] | outcome [3] | outcome [5] | outcome [6] | outcome [7] | outcome [8] | outcome [10] | outcome [9]

CC1(C)CC(N)CC(C)(C)N1
inactive: outcome [1] | outcome [2] | outcome [3] | outcome [5] | outcome [6] | outcome [7] | outcome [8] | outcome [9]

O=C(O)P(=O)(O)O
inactive: outcome [1] | outcome [2] | outcome [3] | outcome [5] | outcome [6] | outcome [8] | outcome [10] | outcome [9]

OCCC(F)(F)C(F)(F)C(F)(F)C(F)(F)C(F)(F)C(F)(F)F
inactive: outcome [1] | outcome [2] | outcome [3] | outcome [5] | outcome [6] | outcome [7] | outcome [9]

CN1CCN(C(=O)C2CCCCC2)CC1
inactive: outcome [1] | outcome [2] | outcome [3] | outcome [4] | outcome [6] | outcome [7] | outcome [8] | outcome [10] | outcome [9]

CCN1CCN(C(=O)N[C@@H](C(=O)N[C@@H]2C(=O)N3[C@@H]2SC(C)(C)[C@H]3C(=O)O)c2ccccc2)C(=O)C1=O
inactive: outcome [1] | outcome [2] | outcome [3] | outcome [5] | outcome [7] | outcome [8] | outcome [10]

CC1(C)C(=O)C(C)(C)C1=O
inactive: outcome [1] | outcome [2] | outcome [3] | outcome [4] | outcome [5] | outcome [6] | outcome [8] | outcome [10] | outcome [9]

CN(C)c1cc(NC(=O)CNC(C)(C)C)c(O)c2c1C[C@H]1C[C@H]3[C@H](N(C)C)C(=O)C(C(N)=O)=C(O)[C@@]3(O)C(=O)C1=C2O
inactive: outcome [1] | outcome [2] | outcome [3] | outcome [4] | outcome [5] | outcome [6] | outcome [7] | outcome [8] | outcome [10] | outcome [9]

CCc1ncc(C)[nH]1
inactive: outcome [1] | outcome [2] | outcome [3] | outcome [5] | outcome [6] | outcome [7] | outcome [8] | outcome [10] | outcome [9]

CCCCC(O)/C=C(C)/C=C/C=C/C(=O)N1CCCC1=O (stereo not given)
inactive: outcome [1] | outcome [2] | outcome [3] | outcome [4] | outcome [5] | outcome [6] | outcome [8] | outcome [10] | outcome [9]

C/C(=N\O)c1ccc(OCC(=O)N2CCCCC2)cc1
inactive: outcome [1] | outcome [2] | outcome [3] | outcome [5] | outcome [6] | outcome [9]

CCOCCOCCOC(C)=O
inactive: outcome [1] | outcome [2] | outcome [3] | outcome [4] | outcome [5] | outcome [6] | outcome [7] | outcome [8] | outcome [9]

C=CCN1CCc2nc(N)sc2CC1
inactive: outcome [1] | outcome [2] | outcome [3] | outcome [5] | outcome [7] | outcome [8] | outcome [10] | outcome [9]

CC(=O)OC/C=C(/C)CCC=C(C)C
inactive: outcome [1] | outcome [2] | outcome [3] | outcome [5] | outcome [7] | outcome [9]

N=C(N)N1CCc2ccccc2C1
inactive: activation [1] 2.47% [at 5.95 µM] | viability change, negative = cytotoxic [2] -9.71% [at 6.26 µM] | ratio activity, negative = inhibition [3] -18.7% [at 6.26 µM] | viability change, negative = cytotoxic [5] 5.62% [at 5.95 µM] | activity change, negative = cytotoxicity [7] -6.73% [at 5.95 µM] | activation [8] 4.08% [at 6.01 µM] | activity change, negative = cytotoxicity [9] -1.18% [at 5.95 µM]

CCOC(=O)c1ccc(N(C)C)cc1
inactive: outcome [1] | outcome [2] | outcome [3] | outcome [5] | outcome [7] | outcome [8] | outcome [10] | outcome [9]

CC1(C)S[C@@H]2[C@H](NC(=O)Cc3ccccc3)C(=O)N2[C@H]1C(=O)O (tested in a mixture with another compound)
inactive: outcome [1] | outcome [2] | outcome [3] | outcome [5] | outcome [7] | outcome [9]

CC(C)(C)c1ccc(C(=O)CCCCl)cc1
inactive: outcome [1] | outcome [2] | outcome [3] | outcome [5] | outcome [7] | outcome [8] | outcome [10] | outcome [9]

CC(O)CCCCn1c(=O)c2c(ncn2C)n(C)c1=O (stereo not given)
inactive: outcome [1] | outcome [2] | outcome [3] | outcome [5] | outcome [7] | outcome [8] | outcome [10] | outcome [9]

CC(C)(O)CCCC1=CCC(C=O)CC1 (stereo not given)
inactive: outcome [1] | outcome [2] | outcome [3] | outcome [5] | outcome [7] | outcome [10] | outcome [9]

C[C@@H](CN1CC(=O)NC(=O)C1)N1CC(=O)NC(=O)C1
inactive: outcome [1] | outcome [2] | outcome [3] | outcome [5] | outcome [7] | outcome [8] | outcome [10] | outcome [9]

O=C[C@@H](O)[C@H](O)[C@H](O)CO
inactive: outcome [1] | outcome [2] | outcome [3] | outcome [5] | outcome [7] | outcome [9]

N#Cc1ccccc1C#N
inactive: outcome [1] | outcome [2] | outcome [3] | outcome [5] | outcome [7] | outcome [10] | outcome [9]

CCOC(=O)CC(C(C)=O)C(C)=O
inactive: outcome [1] | outcome [2] | outcome [3] | outcome [5] | outcome [7] | outcome [8] | outcome [10] | outcome [9]

CNC(C)=O
inactive: outcome [1] | outcome [2] | outcome [3] | outcome [5] | outcome [7] | outcome [8] | outcome [10] | outcome [9]

O=C(O)CCC(=O)Nc1ccc(S(=O)(=O)Nc2nccs2)cc1
inactive: outcome [1] | outcome [2] | outcome [3] | outcome [5] | outcome [7] | outcome [8] | outcome [10] | outcome [9]

COC(=O)c1ccccc1Cl
inactive: outcome [1] | outcome [2] | outcome [3] | outcome [5] | outcome [7] | outcome [8] | outcome [9]

O=S(=O)(O)c1cc(I)c(O)c2ncccc12
inactive: outcome [1] | outcome [2] | outcome [3] | outcome [5] | outcome [7] | outcome [9]
